FBA Mtb inh = Mtb fructose-bisphosphate aldolase inhibition. P9WQA3. purified M. tuberculosis FBA, fluorescence read-out. inhibition, % at 1 µM. 2.3% of 360,000 active. AID 588726; in the data active = inhibition above about 27%;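 note: 0% = vehicle and 100% = reference inhibitor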
Target sequence (P9WQA3 whole entry, looked up): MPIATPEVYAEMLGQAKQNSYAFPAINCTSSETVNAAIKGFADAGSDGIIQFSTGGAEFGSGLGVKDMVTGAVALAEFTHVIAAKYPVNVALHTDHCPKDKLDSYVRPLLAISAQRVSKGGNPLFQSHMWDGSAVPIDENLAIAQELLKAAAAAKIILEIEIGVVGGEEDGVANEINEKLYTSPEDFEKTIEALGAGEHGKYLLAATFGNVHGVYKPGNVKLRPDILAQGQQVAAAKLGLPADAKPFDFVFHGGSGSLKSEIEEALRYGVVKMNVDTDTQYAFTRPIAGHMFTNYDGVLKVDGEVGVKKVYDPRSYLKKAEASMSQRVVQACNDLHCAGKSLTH
Rv3671c protease = Rv3671c (M. tuberculosis) protease inhibition; P9WHR9; inhibition, % at 5.96 µM; 0.048% of 320,000 active; in the data active = inhibition above about 38%;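 note: extracellular domain of Rv3671c used as enzyme; 0% = enzyme with DMSO and 100% = no enzyme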
GDH-TPI counter = inhibits GDH-TPI coupling enzymes, artifact for Mtb FBA screen | GDH-TPI coupled enzyme counterscreen, NADH absorbance | inhibition, % at 4.8 µM | 1.2% of 360,000 active | AID 588335; in the data active = inhibition above about 30%;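 note: 0% = DMSO wells and 100% = wells lacking the enzyme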
RecA splice inh = Mtb RecA intein splicing inhibition | P9WHJ3 | cell-free RecA intein splicing, fluorescence | inhibition, % (test concentration not listed) | 0.75% of 290,000 active | AID 2221; in the data active = inhibition above about 30%;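 note: 0% = vehicle wells and 100% = reference inhibitor control wells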
Mtb betalactam = beta-lactam sensitization of Mtb H37Rv | inhibition, % at 25 µM | 0.27% of 330,000 active | M. tuberculosis H37Rv growth with meropenem, percent inhibition; call rule not given here;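 note: growth measured after seven days incubation then overnight dye step; 0% = bacteria only wells and 100% = bacteria with antibiotic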
Mtb UGM inh = blocks M. tuberculosis UGM enzyme. inhibition, % at 10 µM. 0.06% of 320,000 active. P9WIQ1. purified UGM, fluorescence polarization probe displacement; in the data active = inhibition above about 10%, passing the limit was not always enough
The depositor's hits bear a star; i = inactive; · = no result shown; + = active, no number. Sampled rows, rich in hits. Any-hit rate of the full collection: about 4%.

SMILES | FBA Mtb inh | Rv3671c protease | GDH-TPI counter | RecA splice inh | Mtb betalactam | Mtb UGM inh
COCC(=O)Oc1cc(-c2ccc(C)cc2C)c(OC(=O)COC)c(-c2ccc(C)cc2C)c1 | 0 | · | 9 | · | · | ·
CCC(C)C(NS(=O)(=O)c1ccc(C)cc1)C(=O)Oc1ccc2c3c(c(=O)oc2c1)CCC3 (stereo not drawn) | 37* | -18 | 4 | 6 | 1 | 1
COc1ccccc1-c1c(C)oc2c(CN3CCN(C)CC3)c(O)ccc2c1=O | 143* | 15 | 21 | -2 | 6 | 3
CNC(=S)Nc1cc2oc3ccccc3c2cc1OC | 2 | · | 11 | -1 | 5 | 0
O=C(CNC(=O)c1ccccc1Cl)NCCc1cccs1 | 3 | 0 | 9 | · | -2 | 0
O=C(NCc1ccc(F)cc1)c1cc(C2CCCN(C(=O)c3ccc4c(c3)CCO4)C2)on1 (stereo not drawn) | -5 | · | -7 | · | · | ·
N#CC1=C(N)Oc2n[nH]c(-c3ccc(F)cc3)c2C1c1ccncc1 (stereo not drawn) | 1 | -3 | 2 | 62* | -6 | -1
CCOC(=O)c1nn(-c2ccc(F)cc2)c(=O)c2c(N)scc12 | -5 | -8 | 1 | 22 | 0 | 1
CCc1ccc(NC(=O)c2ccc(NC(=O)C3CCCO3)cc2)cc1 (stereo not drawn) | 3 | -1 | -10 | 1 | 56 | 1
COc1cc(-c2c(NC(=O)c3ccco3)oc3c(C)cccc3c2=O)cc(OC)c1OC | 1 | -3 | 17 | -4 | 5 | 1
Cc1cc(=O)oc2cc(OCC(=O)NCC3CCCO3)ccc12 (stereo not drawn) | 11 | 3 | 4 | 2 | -3 | -2
CC1=C(C(=O)N(C(C)C)C(C)C)CC(CC(=O)NC2CCCC2)C(=O)N1Cc1ccc(C(C)(C)C)cc1 (stereo not drawn) | 2 | · | · | · | · | ·
O=C(CCCN1C(=O)/C(=C/c2cccs2)SC1=S)NNC(=O)c1cccnc1 | 3 | -25 | 33* | -3 | -5 | 1
Cn1c(=O)c2cc(NC(=O)NCCc3ccccc3)ccc2n1Cc1cccc(C(F)(F)F)c1 | 130* | · | 6 | · | · | ·
NC(=O)CSc1nc2sc(-c3ccccc3)cc2c(=O)n1N | -1 | -16 | 35* | -2 | 32 | 4
CS(=O)(=O)c1ccc2nc(NC(=O)c3cccs3)sc2c1 | -2 | -6 | 49* | · | 27 | 0
Cc1c(CCC(=O)N2C[C@H]3C[C@@H](C2)c2cccc(=O)n2C3)c(=O)oc2c(C)c(O)ccc12 | 191* | · | 8 | · | · | ·
CCC(C)C1Nc2ccc(C(=O)NCCc3ccc(OC)c(OC)c3)cc2NC1=O (stereo not drawn) | 1 | 4 | 7 | -1 | 4 | 0
CC(C)c1nc2cc(C(=O)N3CCNC(=O)C3c3cccc(F)c3)ccc2o1 (stereo not drawn) | 2 | -9 | -1 | -2 | 3 | 0
CCOC(=O)c1c(C)cc2c(CO)n[nH]c(=O)c2c1C | 1 | · | 9 | · | · | ·
O=C(O)CC1S/C(=N/N=C/C=C/c2ccccc2)NC1=O (stereo not drawn) | -2 | 2 | 50* | -1 | 7 | 3
CN(Cc1ccccc1)C(=O)c1csc(COCCO)n1 | -1 | · | 6 | · | · | ·
Cc1nnc(NC(=O)c2ccc(S(=O)(=O)C(F)F)cc2)s1 | 0 | 5 | 19 | · | -6 | 0
O=C(COc1ccc(Cl)cc1Br)NC(=O)NC1CCCC1 | 0 | · | -5 | · | · | ·
CNc1oc(-c2cccc3ccccc23)nc1C#N | + | -9 | 13 | 1 | 31 | -2
SMILES | FBA Mtb inh | Rv3671c protease | GDH-TPI counter | RecA splice inh | Mtb betalactam | Mtb UGM inh
COC(=O)C(C)Oc1ccc2c3c(c(=O)oc2c1)CCCCC3 (stereo not drawn) | 146* | -2 | 30 | -1 | 100 | -3
N#CC(C(=O)Nc1ccc(Cl)c(Cl)c1)=C1Nc2ccccc2N1 | 7 | -19 | 32* | -1 | 3 | 1
Cc1[nH]n(-c2ccc(Cl)cc2)c(=O)c1C(=O)c1ccccc1 | 1 | -1 | 7 | 3 | 68 | 0
COc1ccc(C(CC(=O)c2ccc(O)cc2)S(=O)(=O)c2ccc(C)cc2)cc1 (stereo not drawn) | -1 | -12 | 34* | · | 15 | 2
CC(=O)c1cccc(NS(=O)(=O)c2ccc(N/C=C/C(=O)c3ccc(F)cc3)cc2)c1 | 2 | -71 | 12 | -3 | 3 | 0
COc1ccc(C(C)=O)cc1CSCc1cc(C(C)=O)ccc1OC | 3 | -6 | 1 | 0 | -4 | 0
CC(C)C(=O)Nc1ccccc1C(=O)N/N=C/c1ccc([N+](=O)[O-])cc1 | 0 | -2 | 35* | 0 | -8 | 0
CS/C(=C\[N+](=O)[O-])Nc1ccc(OC(F)(F)F)cc1 | -6 | -20 | 16 | 57* | 16 | 1
Cc1nc2c(OCc3cc(Cl)cc(Cl)c3)cccn2c1N(C)C(=O)CCC1CCCC1 | -1 | · | 3 | · | · | ·
CC1CCC2(CC1)NC(=O)N(CC(=O)N1CCN(S(=O)(=O)c3ccc4c(c3)CCC4)CC1)C2=O (stereo not drawn) | 0 | 0 | -5 | · | 2 | 2
COc1cc(CNC(=O)c2cc3ccccc3oc2=O)cc(OC)c1OC | 2 | -7 | 14 | 0 | -5 | 0
COc1cccc(/C=N/Nc2nc3ccccc3[nH]2)c1OC | -1 | 6 | 14 | 0 | -4 | 0
CC1C(=O)C(C)C(c2cc(Cl)ccc2O)NC1c1cc(Cl)ccc1O (stereo not drawn) | 2 | -22 | 7 | 50* | -1 | 2
O=C(OCC(=O)N1CCOCC1)c1ccc(O)cc1 | + | -3 | 14 | 0 | -3 | 1
CCOc1ccc(C2C(C#N)=C(N)Oc3n[nH]c(C)c32)cc1OC(=O)C1CC1 (stereo not drawn) | -1 | 4 | -1 | 66* | 5 | -1
N#CC1=C(N)Oc2n[nH]c(-c3cccs3)c2C1c1ccncc1 (stereo not drawn) | -1 | -7 | 13 | 60* | -4 | 2
COc1cc(C#Cc2c(-c3cncn3C)n(C)c3ccc(-c4ccc5[nH]ccc5c4)cc23)cc(OC)c1 | 46* | -5 | 13 | · | 99 | 4
